# Pf growth 96h – P. falciparum growth inhibition at 96 hour, primary screen for plastid delayed-death inhibitors | P. falciparum luciferase reporter growth, 96 h | Potency, µM (highest dose often 28.7 µM), usual class: inhibitors | 6.9% of 320,000 active | AID 504834
#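 Parasite growth measured via integrated firefly luciferase reporter in P. falciparum. Infected erythrocytes at 2% hematocrit, 0.05% parasitemia final were treated 96 hours at 37 C under 5% CO2, and luminescence was read.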
# Cycloheximide cs – counter-screen for Shiga toxin inhibitors: cycloheximide protein synthesis inhibition. AID 2314. cell reporter, cycloheximide protein synthesis inhibition counterscreen. max response, %. 12% of 300,000 active; in the data active = max response mostly above about 13%, no sharp cut-off; inactive = mostly below about 14%; also: read at 38.3 µM for the half of the compounds with a filed dose
# NS1 inh – influenza NS1 inhibition; Potency, µM (highest dose often 46.1 µM); 0.4% of 270,000 active; calls by dose curve; also: actives are rising curves; nearly all actives have a fitted effect of over 50% in size
#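 A cell-based growth assay was used: compounds that relieve NS1-induced slow growth of budding yeast raise OD600. Assay medium was yeast nitrogen base with ammonium sulphate and -URA supplement, pH 6.0, with 2% galactose.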
# FBPA Giardia inh – blocks Giardia fructose-bisphosphate aldolase activity. A8B2U2. purified Giardia FBPA. Potency, µM (top dose mostly 59.6 µM), hits mostly inhibitors. 0.71% of 290,000 active. AID 2451; also: nearly all actives have a fitted effect of over 55% in size
# Target sequence (A8B2U2 whole entry, looked up): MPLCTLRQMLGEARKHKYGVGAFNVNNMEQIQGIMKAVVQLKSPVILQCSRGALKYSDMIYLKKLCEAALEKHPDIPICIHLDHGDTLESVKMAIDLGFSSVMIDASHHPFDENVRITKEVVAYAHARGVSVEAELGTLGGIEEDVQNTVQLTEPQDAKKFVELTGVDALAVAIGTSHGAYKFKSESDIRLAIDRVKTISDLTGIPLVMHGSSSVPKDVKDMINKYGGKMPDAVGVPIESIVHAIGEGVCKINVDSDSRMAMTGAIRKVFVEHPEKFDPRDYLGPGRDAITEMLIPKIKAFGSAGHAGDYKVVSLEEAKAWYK
#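 40 nM FBPA preincubated 10 min at RT with compound (up to 57.5 uM final), then substrate plus GAPDH/TPI/NAD/arsenate coupling and diaphorase/resazurin added. Fluorescence read after 20 min at RT, 525/598 nm.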
# Pf growth 48h – inhibits P. falciparum growth in the first generation, 48 h; Potency, µM (top dose mostly 28.7 µM), actives largely listed as inhibitors; 5.9% of 310,000 active; P. falciparum luciferase growth in erythrocytes, 48 h
#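 Erythrocytes infected with P. falciparum carrying an integrated firefly luciferase reporter (2% hematocrit, 0.1% parasitemia final) were exposed to compounds in RPMI 1640 with 0.5% Albumax at 37 C, 5% CO2. Growth inhibition was scored as reduced luminescence.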
# Shiga toxin inh – inhibitors of Shiga toxin in Vero cells; Vero cells, Shiga toxin protein synthesis inhibition reporter; inhibition, % at 38.7 µM; 9.2% of 290,000 active; in the data active = inhibition mostly above about 28%, no sharp cut-off; inactive = mostly below about 43%
# A number is an active result; - = inactive; ? = inconclusive; . = no result shown; [ ] = another dose, or the depositor's remark. Only some compounds are listed: those with a hit (about 21% of all), similar ones and a draw of the others. Unless noted, calls follow the shape of the dose curve; as a rule, active = well fitted curve in the direction sought with a large enough effect; inconclusive = small, poorly fitted or top-dose-only effect, or another doubt; inactive = no such curve, though single readings can be large; an effect the other way counts as inactive or inconclusive.
SMILES,Pf growth 96h,Cycloheximide cs,NS1 inh,FBPA Giardia inh,Pf growth 48h,Shiga toxin inh
COc1ccc(-c2ccc(=O)n(Cc3cccc([N+](=O)[O-])c3)n2)cc1,-,-,.,-,-,-
O=C(NCC1CCCO1)C(c1ccc(F)cc1)N(Cc1ccc2c(c1)OCO2)C(=O)c1ccc(CN2CCOCC2)o1 (stereo unspecified),-,-,-,-,-,-
CCn1c(COC(=O)CNC(=O)c2cc(OC)c(OC)c(OC)c2)nc2cc(S(=O)(=O)N(C)C)ccc21,-,.,.,.,-,.
O=C(CC1SCCNC1=O)Nc1cccc(C(F)(F)F)c1 (stereo unspecified),-[5.75 µM],-,?,-,-,-
COc1ccccc1C1C(C(N)=O)=C(C)Nc2nc(-c3ccccc3Cl)nn21 (stereo unspecified),?,-,-,-,.,-
Cc1cc(C)cc(NC(=O)COC(=O)CCCC2=NS(=O)(=O)c3ccccc3N2)c1,?,-,.,-,-,-
Fc1cccc(NC(=S)NC2CCCCCCC2)c1,-,35,-,.,?,75
CC1(C)CC2CC(C)(CN2/C=N/c2sc3c(c2C#N)CC(C)(C)NC3(C)C)C1 (stereo unspecified),?,-,-,-,?,-
Cc1ccc2nc(NC(=O)c3ccco3)sc2c1,-,29.6,-,-,.,-
Cc1[nH]c2ccccc2c1C(=O)CSc1nncn1C,-,-,-,-,-,-
Cc1c(C)c2ccc(OCC(=O)N3CC[C@@]4(O)CCCC[C@H]4C3)c(C)c2oc1=O,?,-,-,-,-,-
Cc1ccsc1/C=N/Nc1ncc(Cl)cc1Cl,-,32,-,-,.,119
COC(=O)/C=C/COc1ccccc1[N+](=O)[O-],-,43,-,-,-,107
Cn1c(SCC(=O)c2ccccc2)nnc1-c1cccc(N)c1,-,29,-,-,.,-
OCCC1CN(Cc2cc(F)ccc2-n2cccn2)CCN1C1CCCC1 (stereo unspecified),-,-,-,-,-,-
COc1ccc(-c2nnc(SCC(=O)NC(=O)NCc3ccco3)o2)cc1,-,9.4,-,-,-,-
CCOc1ccc(CCNC(=O)CCc2nnc3ccc(N4CCOCC4)nn23)cc1OCC,13µM,-,-,-,-,-
COC(=O)c1ccc(COC(=O)c2ccccc2OC)cc1,-,67.3,-,-,-,97.4
COc1nc(SCC(=O)Nc2ccccc2Cl)nc(N(C)C)n1,-,18,-,-,-,-
COC(=O)N1c2ccccc2C23[C@@H]4CN5CCC[C@]6(CCC12C(O)(C6)C4=O)[C@H]53,.,.,.,-,.,.
Cc1cc(C)nc(/N=C(\N)Nc2ccc(SC(F)F)cc2)n1,13.1µM,-,-,-,11.7µM,-
Cc1ccc(N2C(=O)CC(N(CCc3ccccc3)C(=S)Nc3ccc(N(C)C)cc3)C2=O)cc1 (stereo unspecified),?,-,?,-,12µM,-
Cc1ccc(C)c(Nc2ncnc(N)c2[N+](=O)[O-])c1,2.08µM,-,-,-,-,-
COc1ccc(-c2nc(C3CCCCC3)no2)cc1OC,-,53,-,-,-,163
COc1ccc(NC(=O)c2cc3c(Cl)nc4ccccc4c3s2)cc1OC,-,-,-,-,2.08µM,-
SMILES,Pf growth 96h,Cycloheximide cs,NS1 inh,FBPA Giardia inh,Pf growth 48h,Shiga toxin inh
CCCCCCC(=O)Nc1nc(C)c(-c2csc(Nc3ccc(Cl)cc3)n2)s1,2.9µM,-,-,-,10µM,-
COc1ccc(N(CC(=O)Nc2cccnc2)S(=O)(=O)c2ccccc2)cc1OC,-,-,-,-,-,-
Cc1nn(Cc2c(Cl)cccc2Cl)c(C)c1NC(=O)/C=C/c1cnn(C)c1C,-,-,-,-,?,-
COc1ccc(OCc2nc3c4c(ncn3n2)-c2ccccc2CC42CCCC2)cc1,13.1µM,-,-,-,?,-
Cc1cc(C(=O)OCC(=O)Nc2cccnc2Cl)c2ccccc2n1,-,-,.,-,-,-
Cc1oc(-c2cccs2)nc1CN1CCC(c2ccccc2)CC1,-,-,-,-,?,-
CCOc1ccccc1C(=O)NC1CC2CCCC(C1)N2Cc1nnnn1Cc1ccco1 (stereo unspecified),?,-,-,-,12µM,-
CC(=O)N(C1=C(N2CCOCC2)C(=O)c2ccccc2C1=O)c1ccc(C(=O)O)cc1,0.41µM,-,-,?,1µM,-
COc1ccc(N2CCN(C(=O)CN(c3ccccc3)S(C)(=O)=O)CC2)cc1,10µM,-,-,-,-,-
Cc1ccc(C)c(N=Cc2c(O)c3ccccc3oc2=O)c1,-,-,-,-,-,.
Cc1c(/C(O)=C2/C(=O)C(=O)N(CCN(C)C)C2c2ccc(C(C)C)cc2)cnn1-c1ccccc1 (stereo unspecified),-,-,-,-,-,-
O=C(N/N=C/c1ccc(O)cc1)c1cc(-c2ccccc2)nc2ccccc12,-,34.0,-,-,-,65.3
O=C(CSc1nc(=O)n2ccccc2n1)Nc1ccc2c(c1)OCO2,-,.,.,.,-,.
COCCNC(=O)COC(=O)CSCc1nc2ccccc2s1,-,-,-,-,-,-
O=c1cc(Nc2cccc(Br)c2)[nH]c(=O)[nH]1,11.7µM,-,.,-,-,-
Cc1ccc(-n2nc3c(c2NC(=O)CC(C)C)CS(=O)C3)cc1 (stereo unspecified),-,-,-,-,-,-
S=C(c1ccc(-c2ccc(Br)cc2)o1)N1CCOCC1,-,51,-,-,-,92
O=C(CN(CCO)c1ccccc1)Nc1cccc(S(=O)(=O)N2CCCC2)c1,13µM,-,.,-,-,-
CC(C)C(=O)NNC(=O)c1ccccn1,13µM,-,-,-,?,-
O=c1c2c3c(sc2nc2n1CCCCC2)CCCC3,.,31,-,-,-,97
CCOC(=O)CSc1ncc(-c2ccccc2)cn1,-,-,-,-,-,-
COc1cc2c(cc1OC)C(C)N(S(=O)(=O)c1ccc(Cl)nc1)CC2 (stereo unspecified),?,-,-,.,?,-
O=C(NCc1ccc2c(c1)OCO2)Nc1ccc(F)cc1,?,36.8,-,-,-,44.5
Cc1ccc2c(CN(C)Cc3cccc(F)c3)cc(=O)oc2c1,-,30,-,-,-,88
Cc1cccc(NC(=O)Nc2nnc(N3CCCCC3C)s2)c1C (stereo unspecified),2.1µM,-,-,-,.,-
COc1ccc(C(NC(=O)CC(C)C)NC(=O)CC(C)C)cc1OC,10.4µM,-,-,-,-,-
O=C1CN(S(=O)(=O)c2ccc3c(c2)OCCO3)CCN1S(=O)(=O)c1c(F)cccc1F,.,-,.,.,.,-
O=C(CN1C(=O)c2ccccc2S1(=O)=O)Nc1ccc(S(=O)(=O)Nc2ncccn2)cc1,-,.,.,.,-,.

# High-throughput results deposited in PubChem by National Center for Advancing Translational Sciences (NCATS).
